From PubChem BioAssay
PLAP activator = PLAP enzyme activators, biochemical, luminescence, HTS; purified PLAP enzyme, luminescent substrate read-out; hits give high values; 96,000 tested, 1.2% active; activation fold at 20 µM; Alkaline phosphatase, placental type (Homo sapiens), P05187; in the data active = activation fold above about 2
Target sequence (P05187 whole entry, looked up): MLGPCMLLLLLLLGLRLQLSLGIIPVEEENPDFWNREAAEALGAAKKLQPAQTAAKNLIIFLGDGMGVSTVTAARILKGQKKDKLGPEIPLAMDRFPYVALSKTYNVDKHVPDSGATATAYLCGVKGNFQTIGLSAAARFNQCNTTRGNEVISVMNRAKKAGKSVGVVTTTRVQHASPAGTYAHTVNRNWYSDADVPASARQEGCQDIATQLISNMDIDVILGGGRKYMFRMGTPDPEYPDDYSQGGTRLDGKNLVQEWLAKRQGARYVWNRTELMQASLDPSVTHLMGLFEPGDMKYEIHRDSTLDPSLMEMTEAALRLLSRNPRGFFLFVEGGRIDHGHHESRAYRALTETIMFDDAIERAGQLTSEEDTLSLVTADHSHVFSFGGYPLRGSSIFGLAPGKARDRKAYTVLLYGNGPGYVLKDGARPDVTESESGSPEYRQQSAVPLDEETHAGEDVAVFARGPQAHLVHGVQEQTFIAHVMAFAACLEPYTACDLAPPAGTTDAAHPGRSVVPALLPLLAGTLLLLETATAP
CYP2C19 inh = blockers of cytochrome P450 2C19 activity – biochemical, luminescence, ADME assay, primary screen. CYP2C19 Supersomes, luciferin-H EGE luminescence, 30 min. inhibition, % at 5 µM. 96,000 tested, 21% active. P33261;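 active = CYP2C19 inhibition above a set limit at 5 µM in the primary screen, cut at about 50% in these data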;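 note: plate controls were negative control wells for no effect and 2.5 mM tranylcypromine positive control for full effect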
CYP2C9 activ = human CYP2C9 activators, primary screen, biochemical, luminescence. recombinant CYP2C9, luciferin-H conversion; hits give high values; factor 1 = untreated enzyme, 0 = blocked. AID 1024, 2008. 96,000 tested, 1.4% active. activation factor at 5 µM;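 active = activation factor of 2 or more for CYP2C9 at a 5 µM dose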;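 note: 0 = sulfaphenazole-blocked wells and 1 = vehicle-only wells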
CYP2C19 act = human CYP2C19 activators, primary screen, biochemical, luminescence | Cytochrome P450 2C19 (Homo sapiens), P33261 | recombinant CYP2C19, luciferin-H EGE luminescence; hits give high values; 0 = fully inhibited enzyme, 1 = untreated enzyme | activation factor at 5 µM | 96,000 tested, under 10 active | AID 1025, 2008;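 active = activation factor of at least 2 at 5 µM in the primary screen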;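 note: 0 = wells with 2.5 mM tranylcypromine and 1 = vehicle-only wells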
CYP2C9 inh = blockers of cytochrome P450 2C9 activity – biochemical, luminescence, ADME assay, primary screen; P11712; CYP2C9 Supersomes, luciferin-H conversion; inhibition, % at 5 µM; 96,000 tested, 20% active; AID 777, 2007;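 active = blocking of liver enzyme CYP2C9 beyond about 50% at 5 µM, limit read from the data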
* = called active by the depositor. This is a sample that favours compounds with a hit; in the whole collection about 31% have one here.

SMILES | PLAP activator | CYP2C19 inh | CYP2C9 activ | CYP2C19 act | CYP2C9 inh
COc1ccc(OC2C(=O)N(Cc3ccc(F)cc3)C2c2ccc(OC)c(OC)c2)cc1 (configuration not stated) | 1.4 | 72.5* | 0.4 | 0.3 | 59.6*
CC(Sc1nc(N2CCCCC2)c2c(c1C#N)CCCC2)C(=O)O (configuration not stated) | 1.5 | 31.1 | 0.1 | 0.7 | 89.9*
O=C(NC(NC1CCS(=O)(=O)C1)C(=O)c1ccccc1)c1ccc(Cl)cc1 (configuration not stated) | 1.3 | 13.4 | 1 | 0.9 | 3.9
O=C(CCn1c(=S)[nH]c2ccccc2c1=O)NCC1CCCO1 (configuration not stated) | 0.8 | 4.0 | 1.2 | 1 | -20.3
Cc1ccccc1N1CCN(C(=O)c2ccc(Oc3ccc(C(F)(F)F)cn3)cc2)CC1 | 1.4 | 19.4 | 0.2 | 0.8 | 75.9*
c1ccc(-n2nnnc2-n2cnc3ccccc32)cc1 | 1.1 | 82.2* | 0.6 | 0.2 | 43.8
Cc1cccc(NC(=O)c2sc3nc(-c4ccccc4)cn3c2C)n1 | 1.5 | 54.8* | 0.3 | 0.5 | 65.3*
CCCCOc1[nH]c2nc(-c3ccco3)n(Cc3ccco3)c(=N)c2c1C#N | 1.3 | 61.0* | 0.2 | 0.4 | 81.0*
CNC(=O)C1C2C=CC3(O2)C1C(=O)N(CCOC)C3C(=O)NCc1ccc(OC)cc1 (configuration not stated) | 0.9 | -18.1 | 1.2 | 1.2 | -16.1
CCn1c(SCc2ccc(C#N)cc2)nnc1-c1ccc(S(=O)(=O)N2CCCCC2)cc1 | 1.4 | 16.6 | 0.9 | 0.8 | 10.5
CN(C)C(=O)C1OC(C)(C)OC1C(=O)N(C)C (configuration not stated) | 0.9 | -4.4 | 1 | 1 | 2.5
Cc1ccc(S(=O)(=O)N=Nc2c(O)[nH]c3ccccc23)cc1C | 1.2 | 1.1 | 0.8 | 1 | 16.6
CC(C(=O)NCc1ccccn1)N1C(=O)c2ccccc2C1=O (configuration not stated) | 1.1 | 28.3 | 0.9 | 0.7 | 8.2
CCN1CCN(C(c2ccccn2)c2c(NC(=O)c3ccccc3)sc(C)c2C)CC1 (configuration not stated) | 1.5 | -2.3 | 0.9 | 1 | 8.1
COc1ccc(S(=O)(=O)NC(CC(=O)NCC2CCCO2)c2ccco2)cc1 (configuration not stated) | 1.1 | 3.6 | 1.1 | 1 | -10.6
O=C(NCCc1c[nH]c2ccccc12)c1cnc2sccn2c1=O | 1.5 | 88.7* | 2.5* | 0.1 | -152.2
CC(C)c1ccc(-c2nnn(Cc3nc4ccccc4s3)n2)cc1 | 0.8 | 11.5 | 0.5 | 0.9 | 51.1*
O=C(NNC(=O)c1sc2ccccc2c1Cl)Nc1ccc(Cl)cc1 | 1 | 24.5 | 1.2 | 0.8 | -19.1
Cc1ccc(S(=O)(=O)N2CCN(S(=O)(=O)N3CCOCC3)CC2)c(C)c1 | 1.3 | 49.0 | 1.4 | 0.5 | -36.8
O=C1c2ccccc2C(=O)N1CCCc1nc2ccccc2c(=O)n1-c1cccnc1 | 1.4 | 47.9 | 0.4 | 0.5 | 63.2*
CC(C)n1c(C(O)c2ccc3c(c2)OCO3)nc2ccccc21 (configuration not stated) | 2.4* | 98.5* | 0.5 | 0 | 53.3*
C#CCn1c(S(=O)(=O)Cc2ccc(OC)cc2)nc(-c2ccccc2)c1-c1ccccc1 | 1.1 | 64.3* | 0.2 | 0.4 | 81.5*
CN1Cc2sc(N)c(C#N)c2CC1(C)C | 1 | -2.5 | 0.9 | 1 | 7.7
CCOC(=O)N1CCC(N(CCOC)C(=O)Nc2ccc(Cl)cc2)CC1 | 1.3 | 40.4 | 0.7 | 0.6 | 30.7
Cc1c(C)c2ccc(OCc3ccc(C(=O)O)o3)c(C)c2oc1=O | 1.1 | 1.4 | 0.8 | 1 | 20.6
Cc1ccc(S(=O)(=O)NCC(=O)Nc2ccc(C(F)(F)F)cc2)cc1 | 1 | 24.5 | 0.9 | 0.8 | 8.6
CC1=CC(C)(C)Nc2ccc(OC(=O)c3ccco3)cc21 | 1 | 78.0* | 1.5 | 0.2 | -45.6
CCc1nnc(NC(=O)CSc2nnnn2-c2cccc(C(=O)OC)c2)s1 | 1 | 33.0 | 0.3 | 0.7 | 67.8*
